Data from PubChem BioAssay (NCATS).
Results filed as inconclusive are left out. Entries that show only a call come without a potency. A number with no mark means an inactive call. Activity calls are given as the source filed them. Calls come from the whole dose curve; as a rule, active = well fitted inhibition curve with a large enough effect; inconclusive = small, poorly fitted or top-dose-only effect; inactive = flat fitted curve, though single readings scatter.

What follows are molecules tested on MCC-13 (assay: qHTS assay to identify novel small-molecules to repurpose for Merkel cell carcinoma treatment (AID 1296009; note: nearly all actives have a fitted effect of over 60% in size)). Conditions: MCC and control cell lines, CellTiter-Glo viability, 72 h; series mostly up to 46 µM.
Outline: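 CellTiter-Glo luminescence after 72 hr compound exposure at 37 degree celsius gave cell viability. Libraries NPC and MIPE were run as 8- and 11-point dose responses; RLUs normalized to DMSO (negative) and no-cell (cytotoxicity) controls.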

Row | SMILES | Potency | activity change, negative = cytotoxicity
1 | C[C@@H](C1=C(CCN(C)C)Cc2ccccc21)c1ccccn1 | inactive | 
2 | O=C1OC2(c3ccccc31)c1cc(I)c(O)c(I)c1Oc1c2cc(I)c(O)c1I | inactive | 
3 | CCOCCn1c(C2CCN(CCc3ccc(C(C)(C)C(=O)O)cc3)CC2)nc2ccccc21 | inactive | 
4 | O=C(Oc1ccccc1)c1cccc(C(=O)Oc2ccccc2)c1 | inactive | 
5 | CCc1cc2cc(OC)c(OC)cc2c(Cc2ccccc2)n1 | inactive | 
6 | CCOc1ncc(F)c(=O)[nH]1 | inactive | 
7 | COCCOCC(OC)OC | inactive | 
8 | O=C(O)c1ccc(OCCN2CCCCC2)cc1 | inactive | 
9 | Oc1ccccc1 | inactive | 
10 | O=C(OCCN1CCOCC1)c1cccnc1Nc1cccc(C(F)(F)F)c1 | inactive | 
11 | O=C(O)c1ccccc1Nc1cc(Cl)ccc1C(=O)O | inactive | 
12 | COc1ccc2cc(C=O)ccc2c1 | inactive | 
13 | COc1ccc2c(c1)c(CC(=O)OC/C=C(\C)CC/C=C(\C)CCC=C(C)C)c(C)n2C(=O)c1ccc(Cl)cc1 | inactive | 
14 | O=C(O)[C@@H](O)[C@H](O)[C@H](O)[C@@H](O)C(=O)O | inactive | 
15 | CNC(=O)c1c(I)c(NC(C)=O)c(I)c(C(=O)O)c1I | inactive | 
16 | NCC[C@H](O)C(=O)N[C@@H]1C[C@H](N)[C@@H](O[C@H]2O[C@H](CN)[C@@H](O)[C@H](O)[C@@H]2O)[C@H](O)[C@@H]1O[C@H]1O[C@H](CO)[C@@H](O)[C@H](N)[C@@H]1O |  | 1.29% [at 0.597 µM]
17 | O=C1Cc2cc(Cl)ccc2N1 | inactive | 
18 | CN(C)CCOC1=Cc2ccccc2Sc2ccc(Cl)cc21 | inactive | 
19 | CCCCC(CC)CNC(=O)CC(C)OC(=O)CCC(=O)O (stereo not given) | inactive | 
20 | C[C@@H]1CCC[C@H](C)N1CCCC(O)(c1ccccc1)c1ccccn1 (stereo not given in full) | inactive | 

Row | SMILES | Potency | activity change, negative = cytotoxicity
21 | O=C1CCCc2c(O)cccc21 | inactive | 
22 | C=CCOc1cc(Cl)ccc1C(=O)NCCN(CC)CC | inactive | 
23 | Cc1onc(-c2ccccc2)c1C(=O)Cl | inactive | 
24 | CCCCCCOC(=O)NC(=N)c1ccc(NCc2nc3cc(C(=O)N(CCC(=O)OCC)c4ccccn4)ccc3n2C)cc1 | inactive | 
25 | CCN1CCN(C(=O)N[C@@H](C(=O)N[C@@H]2C(=O)N3[C@@H]2SC(C)(C)[C@H]3C(=O)O)c2ccccc2)C(=O)C1=O | inactive | 
26 | Nc1nc2ccccc2n1Cc1ccc(F)cc1 | inactive | 
27 | Oc1ccc(CCNCCCCCCNCCc2ccccc2)cc1O | inactive | 
28 | CCOC(=O)c1cc(=O)c2c(OCC(COc3cccc4oc(C(=O)OCC)cc(=O)c34)OC(=O)[C@@H](N)CCCCN)cccc2o1 | inactive | 
29 | CC(C)C(=O)Nc1cccc(C(F)(F)F)c1 | inactive | 
30 | C=C(C)C(=O)OCC(O)CO (stereo not given) | inactive | 
31 | CCCCN(CCN(CCCC)C(=O)N1CCOCC1)C(=O)N1CCOCC1 | inactive | 
32 | CC(Oc1c(Cl)cccc1Cl)C1=NCCN1 (stereo not given) | inactive | 
33 | CC(=O)OC/C=C(C)/C=C/C=C(C)/C=C/C1=C(C)CCCC1(C)C | inactive | 
34 | CC(C)(C)CC(=O)OCC(=O)[C@@]1(O)CC[C@H]2[C@@H]3CCC4=CC(=O)C=C[C@]4(C)[C@H]3[C@@H](O)C[C@@]21C | inactive | 
35 | Cc1ccc(/C=N/n2c(-c3ccccc3)csc2=S)cc1 | inactive | 
36 | CO[C@@H]1[C@@H](O[C@@H]2O[C@H](C)[C@@H](O[C@H]3C[C@@](C)(O)[C@@H](O)[C@H](C)O3)[C@H](N(C)C)[C@H]2O)[C@@H](CC=O)C[C@@H](C)[C@@H](O[C@@H]2CC[C@H](N(C)C)[C@@H](C)O2)/C=C/C=C/C[C@@H](C)OC(=O)C[C@H]1OC(C)=O | inactive | 
37 | N#CSCC(=O)O | inactive | 
38 | Cc1ccc(CCn2c3c(c4cc(Cl)ccc42)CN(C)CC3)cn1 | inactive | 
39 | CO/N=C(/C(=O)N[C@@H]1C(=O)N2C(C(=O)OCOC(=O)C(C)(C)C)=C(C)CS[C@H]12)c1csc(N)n1 | inactive | 
40 | CC(C)Cc1ccc(C(C)C(=O)OCc2ccccn2)cc1 (stereo not given) | inactive | 
